Bioassay records deposited in PubChem BioAssay by National Center for Advancing Translational Sciences (NCATS).
Rows were chosen to be rich in hits. Some 1.2% of all compounds tested hit in one or more screens of this group.
PKM2 act – increases activity of human pyruvate kinase M2 | P14618 | purified PKM2, Kinase-Glo ATP luminescence, activation; response scale: 0% is enzyme alone, no compound | Potency, µM (titrated, usually from 57.5 µM), hits mostly activators | 0.34% of 260,000 active | AID 1631; further: nearly all actives have a fitted effect of over 55% in size
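Purified hPK-M2 (>95% pure) converted ADP (0.1 mM final) to ATP with 0.5 mM PEP in 50 mM imidazole pH7.2, KCl, MgCl2, Tween 20, BSA; 1 h at room temperature. ATP detected by Kinase-Glo luminescence.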
TrxR1 substrate – substrates of rat thioredoxin reductase 1 | Potency, µM (doses to about 114 µM) | 0.01% of 390,000 active | AID 588456 | purified TrxR1 substrate turnover, NADPH consumption readout; further: nearly all actives have a fitted effect of over 50% in size
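Rat TrxR1, dispensed at 90 nM, was prereduced with 400 uM NADPH (final) for 5 min at ~22 deg C, then incubated with compound 15 min before 400 uM selenite. A first-read NADPH fluorescence drop versus no-compound background flagged substrates.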
PI4K2A inh – blocks human PI4K2A kinase activity | purified PI4K2A, ADP-Glo luminescence, 1 h; stronger effect = lower value | activity change, negative = inhibition, % at 76.9 µM | 0.13% of 420,000 active; in the data active means activity change below about -50%; inconclusive means mostly about -30% to -49%
Target sequence (Q9BTU6 whole entry, looked up): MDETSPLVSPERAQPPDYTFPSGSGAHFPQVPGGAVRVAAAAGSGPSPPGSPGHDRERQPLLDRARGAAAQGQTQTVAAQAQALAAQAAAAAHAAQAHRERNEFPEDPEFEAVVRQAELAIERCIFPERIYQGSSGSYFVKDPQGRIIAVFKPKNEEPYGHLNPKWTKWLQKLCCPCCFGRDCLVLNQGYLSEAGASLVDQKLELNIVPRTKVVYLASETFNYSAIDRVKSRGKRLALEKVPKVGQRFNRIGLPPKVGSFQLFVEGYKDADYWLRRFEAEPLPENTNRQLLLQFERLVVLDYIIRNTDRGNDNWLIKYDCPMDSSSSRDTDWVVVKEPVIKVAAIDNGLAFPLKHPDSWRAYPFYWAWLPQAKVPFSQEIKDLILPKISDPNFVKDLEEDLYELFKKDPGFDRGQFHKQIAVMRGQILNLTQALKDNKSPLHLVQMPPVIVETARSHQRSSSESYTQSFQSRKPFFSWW
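ADP-Glo luminescence measured ADP generated by PI4K2A enzyme (4 ug/mL before mixing) with 1.2 mM PI substrate (pre-mix) and 300 microM ATP (pre-mix). Tris pH7.5 buffer with MgCl2, Triton X-100; 1 h reaction at ambient temperature.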
rTrxR1 inhibitor – blocks rat thioredoxin reductase 1 | O89049 | recombinant rTrxR1, NADPH fluorescence consumption, selenite substrate | Potency, µM (top dose mostly 114 µM), most hits filed as inhibitors | 1% of 390,000 active | AID 588453; further: nearly all actives have a fitted effect of over 65% in size
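Rat TrxR1 (90 nM in the dispensed reagent) was pre-reduced with 400 uM NADPH for 5 min at room temperature, then incubated with compound for 15 min. After 400 uM selenite was added, NADPH fluorescence (Ex 340/Em 450 nm) was followed for 8 min.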
GALK inh – blocks human galactokinase activity. P51570. Purified GALK, Kinase-Glo residual ATP luminescence. Potency, µM (top dose mostly 57.5 µM), most hits filed as inhibitors. 0.007% of 270,000 active. AID 1868
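Galactose (100 uM) and ATP (35 uM) were turned over by 5 nM GALK for 1 h at RT. Kinase-Glo Plus then converted the remaining ATP into a luminescent signal.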
Numbers stand for hits; 0 = inactive; ? = inconclusive; - = not tested or not shown; ! = a repeat was not active; [ ] = another dose, or the depositor's remark. Unless noted, the call rests on the fitted dose curve; in most records, active means well fitted curve in the direction sought with a large enough effect; inconclusive means small, poorly fitted or top-dose-only effect, or another doubt; inactive means no such curve, though single readings can be large; an effect the other way counts as inactive or inconclusive.

SMILES | PKM2 act | TrxR1 substrate | PI4K2A inh | rTrxR1 inhibitor | GALK inh
COc1ccccc1N1C(=O)CC(Sc2nccc(C)n2)C1=O (stereo unspecified) | 0 | 0 | 0 | 0 | 0
CCOC(=O)[C@]12CCCC=C1N(Cc1ccc(OC)cc1)C(=O)[C@@H]2CC(=O)NCc1cccc(C(F)(F)F)c1 | - | - | 0 | - | -
CCC(C)[C@H](NC(=O)[C@H](Cc1ccccc1)NC(=O)OC(C)(C)C)C(=O)NCc1ccccc1Br (stereo partly specified) | - | - | 0 | - | -
Fc1ccc(-c2csc(=Nc3cccc(C(F)(F)F)c3)n2Cc2ccc3c(c2)OCO3)cc1 | - | 0 | 0 | 0 | -
Cc1cc(C)cc(NS(=O)(=O)c2ccc3c(c2)c(=O)n(C)c(=O)n3C)c1 | ? | 0 | 0 | 0 | 0
Cc1ccc(OC(=O)CCS(=O)(=O)c2ccc(C)cc2)cc1 | 0 | 0 | 0 | 0 | 0
COC(=O)C1=C(C)N(Cc2ccc(C)cc2)C(=O)/C1=C\c1ccc(O)c(OC)c1 | 0 | 0 | 0 | ? | 0
Cn1c(=S)oc2ccccc21 | 0 | 0 | 0 | 0 | -
O=C1ON=C(c2ccccc2)/C1=C/c1ccc(OS(=O)(=O)c2ccccc2)cc1 | ? | 0 | 0 | 2.8µM | 0
N#CCCN1CCN(S(=O)(=O)c2ccc3c(c2)OCCCO3)CC1 | ? | 0 | 0 | 0 | 0
O=C(NCCc1nc2ccccc2n1C/C=C/c1ccccc1)C1CCCCC1 | - | - | 0 | - | -
O=C(Nc1ccc(Oc2ccccc2)cc1)C1CCCN1S(=O)(=O)c1cccc2cccnc12 (stereo unspecified) | - | - | 0 | - | -
O=C(CSc1cccc2cccnc12)Nc1ccc(S(=O)(=O)N2CCOCC2)cc1 | 25µM | 0 | 0 | 0 | 0
O=C1CCC(C(=O)N2CCOCC2)CN1Cc1ccc(Cl)cc1 (stereo unspecified) | 0 | 0 | 0 | 0 | 0
O=C1C(=O)C(c2ccc(O)cc2O)Oc2cc(O)cc(O)c21 (stereo unspecified) | - | 0 | - | 4.5µM | -
C/C=C\C=C/C(=O)Nc1cccc(C2=NOC3(C2)C[C@@H](C(N)=O)N(C(=O)c2ccc(Cl)cc2)C3)c1 (stereo partly specified) | ? | 0 | 0 | ? | 0
COC(=O)c1cn[nH]c1NC(=S)Nc1ccccc1C | 0 | 0 | 0 | 0.79µM | 0
Cn1cccc1C(=O)N1CCN(S(=O)(=O)c2ccc(Br)s2)CC1 | - | - | 0 | - | -
CN1C(=O)CC(c2ccco2)Sc2ccccc21 (stereo unspecified) | 0 | 0 | 0 | 56µM | 0
C=CCn1c(SCC(=O)NCCCC)nc2scc(-c3ccco3)c2c1=O | ? | 0 | ? | 45µM | 0
CCOc1ccccc1NC(=O)C(C)n1nnc2sc3c(c2c1=O)CCCC3 (stereo unspecified) | - | 0 | 0 | 0 | -
O=C(Cn1c(=O)c2cccn2c2ccc(F)cc21)N1CCN(c2ccccc2)CC1 | - | 0 | 0 | 0 | -
Cc1ccc(/C=C2\C(=O)ON=C2c2ccccc2)o1 | 0 | 0 | 0 | 0 | 0
C/C=C\C=C/C(=O)Nc1cccc(C2=NOC3(C2)C[C@H](C(N)=O)N(C(=O)Cc2ccc([N+](=O)[O-])cc2)C3)c1 (stereo partly specified) | ? | 0 | 0 | 7.9µM | 0
COc1ccc(S(=O)(=O)Nc2ccc(-n3cccc3)cc2)cc1 | 10µM | 0 | 0 | 0 | 0
SMILES | PKM2 act | TrxR1 substrate | PI4K2A inh | rTrxR1 inhibitor | GALK inh
CCOc1cc(NC(=S)NCCCN2CCOCC2)c(OCC)cc1NC(=O)CC(C)C | 0 | 0 | 0 | 22µM | 0
O=C(Nc1ccc2nc(-c3ccco3)c(-c3ccco3)nc2c1)N1CCCCCC1 | 0 | 0 | -51 | 1.8µM | 0
COc1ccccc1-c1cc(C(F)(F)F)nc(S(=O)(=O)CCCC(=O)Nc2cc(OC)c(OC)c(OC)c2)n1 | - | 0 | 0 | 22µM | -
Cc1ccc(-c2ccc(/C=C3/NC(=O)NC3=O)o2)cc1[N+](=O)[O-] | 0 | 0 | 0 | 0 | 0
COc1ccc2c(c1)CCc1c(C(=O)N3CCCc4ccccc43)noc1-2 | 0 | 0 | 0 | 0 | 0
CC1=NN(c2ccc(Br)cc2)C(=O)/C1=C/c1ccc(-c2ccccc2C(=O)O)o1 | 0 | 0 | -50 | 0 | 0
COc1ccc(-n2nc(C#N)c(Cl)cc2=O)cc1 | 0 | 0 | 0 | 6.3µM | 0
CN(Cc1ccccc1)C(=O)OCc1cn(Cc2ccc(F)cc2)nn1 | - | - | 0 | - | -
O=C(Oc1ccc(OC(=O)c2ccco2)c(S(=O)(=O)c2ccc(Br)cc2)c1)c1ccco1 | 4.5µM | 0 | 0 | 0 | 0
O=C1OC(Nc2nc(-c3ccc(F)cc3)cs2)c2ccccc21 (stereo unspecified) | - | 0 | 0 | 56µM | 0
CC(C)(C)OC(=O)C1[C@H](O)C=CC[C@H]1S(=O)c1ccccc1 (stereo partly specified) | - | - | 0 | - | -
CC(=O)Nc1ccccc1-c1ccccc1[N+](=O)[O-] | - | 0[2.29 µM] | 0 | 0[2.29 µM] | -
Cn1c(=O)c2ccccc2n(Cc2ccccc2F)c1=O | 0 | 0 | 0 | 0 | 0
O=C1CC(Sc2nnnn2-c2ccccc2)C(=O)N1c1cccc(Cl)c1 (stereo unspecified) | 0 | 0 | 0 | 31.6µM | 0
CC(C)c1cnc2c(c1SCC(=O)NCc1ccccc1Cl)c(=O)n(C)c(=O)n2C | - | 0 | 0 | 0 | -
Nc1ccc(/C=C2\C=Cc3ccccc32)cc1 | - | 0 | - | 0[0.0914 µM] | -
Cc1cccc(NC(=O)/C(C#N)=C\c2cccnc2)c1 | 0 | 0 | 0 | 0 | 0
COc1cc2c(c(OC)c1)[C@H](/C=C/c1ccccc1)[C@@H]([C@H](O)CO)OC2 | - | - | 0 | - | -
COc1ccccc1N1C(=O)CC(Sc2n[nH]c(-c3cccc(C)c3)n2)C1=O (stereo unspecified) | 0 | 0 | 0 | 1.6µM | 0
CC(OC(=O)c1ccncc1)C(=O)Nc1cccc([N+](=O)[O-])c1 (stereo unspecified) | 0 | 0 | 0 | 0 | 0
Fc1ccc(C2=Nc3cccc4cccc(c34)N2)cc1 | 0 | 0 | 0 | ? | 0
O=C1COc2ccc(S(=O)(=O)N3CCc4ccccc43)cc2N1 | 14.1µM | 0 | 0 | 0 | 0
C/C=C(/C)C(=O)Nc1cccc(C2=NOC3(C2)C[C@@H](C(N)=O)N(C(=O)CCCCC)C3)c1 (stereo partly specified) | 0 | 0 | 0 | 0 | 0
Cc1ccc(CCNS(=O)(=O)c2ccc3c(c2)CCN3C(=O)CCC(=O)O)cc1 | - | 0 | 0 | 0 | -
C=CC(=O)N1C/C(=C/c2ccccc2)C(=O)/C(=C\c2ccccc2)C1 | - | 0[11.4 µM] | 0 | 3.98µM | -
SMILES | PKM2 act | TrxR1 substrate | PI4K2A inh | rTrxR1 inhibitor | GALK inh
C/C=C/C=C/C(=O)N1CC2(CC(c3cccc(NC(=O)CCCCC)c3)=NO2)C[C@H]1C(N)=O (stereo partly specified) | 7.9µM | 0 | 0 | 28µM | 0
Cc1cccc(-c2nc(SCC(=O)N3CCc4ccccc43)c3c(=O)n(C)c(=O)n(C)c3n2)c1 | - | 0 | 0 | 0 | -
CCc1nnc(NC(=O)c2nc(S(=O)(=O)Cc3ccc(C)cc3)ncc2Cl)s1 | - | 0 | 0 | 45µM | 0
CCC1CCCCN1S(=O)(=O)c1ccc(NC(=O)c2nc(S(C)(=O)=O)ncc2Cl)cc1 (stereo unspecified) | 0 | 0 | 0 | 7.08µM | 0
CCOC(=O)C(NC(=O)CCl)(Nc1sc(C)c(CC)c1C#N)C(F)(F)F (stereo unspecified) | 0 | 0 | 0 | 56µM | 0
CC(=O)CC[N+](C)(C)C | - | 0 | 0 | 2.2µM | -
